Screening results: PubChem, National Center for Advancing Translational Sciences (NCATS)
HCMV antiviral – human cytomegalovirus inhibition; HFF cells, HCMV-luciferase reporter, 72 h; hits give low values; activity change, negative = inhibition, % at 57.5 µM; 4.5% of 410,000 active; AID 1259415; in the data active = activity change below about -60%; inconclusive = no clear call, values can overlap the other calls; inactive = above about -39%
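Screen run at 2 compound doses on HFFs infected with reporter HCMV, MOI 1 PFU/cell. Luciferase activity from cell lysates at 72 h post infection gave inhibition relative to buffer-only and Salinomycin wells.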
VACV mCherry inh – vaccinia inhibition (mCherry reporter); Vaccinia virus mCherry reporter infection, fluorescence; Potency, µM (titrated, usually from 36.5 µM), inactives show top-dose activity change, negative = inhibition, usual class: inhibitors; 0.63% of 310,000 active; AID 720579; calls by dose curve; tested in A549 cells; also: potency is read from the fitted curve at half-maximal effect; nearly all actives have a fitted effect of over 35% in size
FMDV antiviral – foot and mouth disease virus antiviral activity. FMDV antiviral cell-based qHTS. Potency, µM (top dose mostly 57.9 µM), without a hit: at the highest dose activity change, negative = inhibition, usual class: inhibitors. 1.2% of 410,000 active. AID 1159524; calls by dose curve; tested in HEK293T cells; also: read-out not given here; potency is read from the fitted curve at half-maximal effect; nearly all actives have a fitted effect of over 45% in size
HCV inhibitor – HCV inhibition; Huh7.5.1 HCVcc-Cre infection, luciferase reporter, 44 h; AID 651820; 3.4% of 340,000 active; Potency, µM (top dose mostly 41.8 µM), without a hit: at the top dose activity change, negative = inhibition, usual class: inhibitors; also: potency is read from the fitted curve at half-maximal effect
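Whole-lifecycle infectious HCVcc-Cre system; cells 1,000/well, compound then virus (~0.5 moi) added 4 h after plating, 44 h culture. Luciferase read 15 sec following 15 min substrate incubation, room temp.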
VACV Venus inh – vaccinia inhibition (Venus reporter); Vaccinia virus Venus reporter expression, fluorescence; Potency, µM (highest dose often 36.5 µM), for inactives: at the top dose activity change, negative = inhibition, most hits filed as inhibitors; 0.46% of 330,000 active; AID 720580; calls by dose curve; tested in A549 cells; also: potency is read from the fitted curve at half-maximal effect; nearly all actives have a fitted effect of over 30% in size
Sm TGR inh – blocks Schistosoma mansoni thioredoxin glutathione reductase; 3% of 360,000 active; AID 485364; purified TGR, DTNB reduction, TNB absorbance 405 nm; Potency, µM (highest dose often 114 µM), inactives show at the highest dose activity change, negative = inhibition, actives largely listed as inhibitors; Q962Y6; also: potency is read from the fitted curve at half-maximal effect; nearly all actives have a fitted effect of over 60% in size
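Kinetic colorimetric format: TGR-catalysed, NADPH-driven DTNB reduction monitored via TNB absorbance. Enzyme dispensed at 20 nM; compound exposure 15 min at room temperature before reaction start.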
* hit, by the source's call; i = inactive; ? = inconclusive; / = no result shown; + = active, no number; [ ] = remark or other dose. A selection: hits, their analogues and other compounds. The true share with any hit is near 9.3%. Unless noted, calls follow the shape of the dose curve; as a rule, active = well fitted curve in the direction sought with a large enough effect; inconclusive = small, poorly fitted or top-dose-only effect, or another doubt; inactive = no such curve, though single readings can be large; an effect the other way counts as inactive or inconclusive. % is scaled to controls: 0 for no effect and ±100 for the full control effect.

SMILES	HCMV antiviral	VACV mCherry inh	FMDV antiviral	HCV inhibitor	VACV Venus inh	Sm TGR inh
COc1ccc(NS(=O)(=O)c2cccc(C(=O)N(C)Cc3cccs3)c2)cc1	-21	-11%	32%	9%	-12%	5%
COc1ccc(OC)c(N(CC(=O)NCCSCc2ccco2)S(=O)(=O)c2ccccc2)c1	-29	-7%	-22%	-6%	-10%	45µM*
CCCCCCCn1c(=O)c(C(=O)Nc2cnccn2)c(O)c2ccccc21	-62*	-9%	-17%	?	-8%	2%
CN(c1ccccc1)S(=O)(=O)c1cccc(NC(=O)c2ccncc2)c1	?	/	?	10µM*	/	-1%
COc1ccc(-n2c(-c3ccc(Br)cc3)c[n+]3c2SC(C)C3)cc1 (stereo unspecified)	-96*	-15%	?	-3%	-18%	-3%
CN(C)/C=N/c1sccc1C(N)=O	-19	-13%	9%	-3%	-3%	-12%
Cc1cccc(NC(=O)c2cccc(N3C(=O)C4C5C=CC(C6CC56)C4C3=O)c2)c1 (stereo unspecified)	2	-8%	16µM*	11µM*	-25%	-21%
CSc1ccc(CN2CCC(CO)(Cc3ccc(Cl)cc3)CC2)cc1	-39	-6%	?	?	14%	0%
CCOc1ccc(NCc2cccn2-c2nnc(N3CCC(C(=O)NCc4ccc(C)cc4)CC3)s2)cc1	-76*	?	?	/	?	-1%
CSc1ccccc1C(=O)NCc1nc(-c2cccc(NC(=O)c3ccoc3C)c2)oc1C	/	?	32µM*	/	-29%	/
N#C/C(=C\c1c(N2CCN(Cc3ccccc3)CC2)nc2ccccn2c1=O)S(=O)(=O)c1ccccc1	0	/	16%	-22%	/	0%
CC1CCc2ccccc2N1CC(=O)Nc1cccc(S(=O)(=O)N2CCCC2)c1 (stereo unspecified)	-31	?	-13%	32µM*	-6%	1%
CCc1ccc(Oc2cc(Cl)nc(N)n2)cc1	126	-15%	36%	-4%	-10%	3%
O=C(NCC1OCCc2ccccc21)c1ccc(NC(=O)c2ccc(Cl)cc2)cc1 (stereo unspecified)	-82*	?	0%	4.5µM*	?	1%
COCCCN(C(=O)c1ccccc1F)c1nc(-c2ccc(OC)cc2)cs1	9	/	-11%	10µM*	/	-1%
Cc1nn(Cc2ccccc2)c2c1C(c1ccco1)C(C#N)=C(N)O2 (stereo unspecified)	5	/	-30%	-2%	-3%	50µM*
CC(=O)OCCN1c2ccccc2Sc2cnccc21	?	i	-9%	/	-15%	/
CCOC(=O)N1CCc2c(sc(NCc3cccs3)c2C(=O)Nc2cc(OC)ccc2OC)C1	-14	-2%	29%	/	-15%	-33%
COc1ccc(NC(=O)c2ccco2)cc1S(=O)(=O)N1CCOCC1	4	-12%	-7%	-2%	-10%	0%
CCc1ccccc1NC(=O)N1CC(CC)Oc2ccc(Cl)cc21 (stereo unspecified)	-61*	9%	-17%	/	-2%	-2%
COc1ccc(-c2c(-c3cc(OC)c(OC)c(OC)c3)noc2C)cn1	/	?	7%	-19%	-22%	0%
Cc1cccc(C(=O)NNC(=O)c2cccc(C)c2)c1	2	i	18%	4%	-1%	8%
CC(=O)Nc1ccc(Cl)c(C(N)=O)c1	36	-6%	6%	3%	-3%	7%
CCC1CN(C(=O)NCc2cccc(OC)c2)c2cc(Cl)ccc2O1 (stereo unspecified)	-18	4%	0%	5.6µM*	-3%	-8%
COc1ccc(NC(=O)Cc2cccc(F)c2)cc1S(=O)(=O)Nc1ccccc1Cl	-34	-20%	32%	?	-9%	9%
SMILES	HCMV antiviral	VACV mCherry inh	FMDV antiviral	HCV inhibitor	VACV Venus inh	Sm TGR inh
CC[C@@]1(O)C(=O)OCc2c1cc1n(c2=O)Cc2cc3c(CN(C)C)c(O)ccc3nc2-1	-97*	?	-12%	?	?	/
Cc1ccc2c(c1)-c1ncc(C(=O)c3ccccc3O)cc1CO2	-26	-9%	41%	/	-4%	21%
CCOc1ccccc1NC(=O)Nc1cc2c(cc1N1CCCCC1)n(CC)c(=O)n2CC	-62*	-15%	0%	/	-21%	-12%
Cc1cc2c(=O)n(Cc3ccco3)c(SCC(=O)N3CCCc4ccccc43)nc2s1	-88*	?	/	?	?	-39%
COc1ccc(C(=O)Nc2nc(CC(=O)NCCc3cccc(OC)c3)cs2)cc1	-9	i	?	?	-13%	-7%
COCCNC(=O)C1CCCN(C(=O)c2cc(C)nn2C(C)(C)C)CC1 (stereo unspecified)	-60*	2%	-7%	/	-1%	/
CCNC(=S)N1CCNC(=O)C1CC(=O)OC (stereo unspecified)	-72*	-10%	?	-1%	-19%	-9%
Cc1cc2cc(CCNC(=O)c3cccs3)c(=O)[nH]c2cc1C	-99*	-22%	5%	-20%	-23%	-16%
CCOC(=O)c1c(C)[nH]c(C)c1S(=O)(=O)N1CCN(c2cc(Cl)ccc2C)CC1	-90*	-29%	13%	/	-15%	0%
COc1cccc(OC)c1OCCNC(C)(C)C	7	/	-21%	4%	-4%	16%
O=C(c1ccc(Cl)c([N+](=O)[O-])c1)N1CCN(C(=O)c2ccco2)CC1	-7	i	-8%	8%	-3%	-6%
CCOC(=O)c1c(-n2c(C)cc(C=O)c2C)sc2c1CCCC2	-23	/	0%	?	/	0%
Cc1c(C)n(Cc2ccccc2)c2ccc(C(=O)NCc3ccccc3F)cc12	+	-11%	17%	/	-6%	3%
NC1CCc2cc(O)c(O)cc2C1 (stereo unspecified)	34	-18%[87.9 µM]	-29%	0%	-6%	45µM*
Cc1cccc(NC(=O)Cn2c(=O)n(-c3ccccc3Cl)c(=O)c3c(C)c(C(=O)N(C)C)sc32)c1	-5	-9%	-3%	/	-7%	-8%
Cc1ccccc1C(=O)Nc1nnc(-c2ccco2)s1	16	i	?	11µM*	4%	-6%
O=C(N/C(=C\c1ccc(F)cc1)C(=O)N1CCOCC1)c1ccccc1	-29	-1%	-6%	17%	-8%	-5%
CC(=O)Nc1c(C)ccc([N+](=O)[O-])c1C	-19	i	-8%	11%	-6%	/
Oc1ccc(C[C@H]2CNC(=S)N2CC2CCCN2C[C@H](Cc2ccccc2)N2C[C@H](Cc3ccc(O)cc3)N(CC3CCCCC3)C2=S)cc1 (stereo partly specified)	-85*	-21%	-20%	/	-26%	/
COc1cc(NC(=O)COn2nnc3ccc(S(C)(=O)=O)cc32)cc(OC)c1	-68*	-15%	-13%	-17%	-18%	35%
